Source: PubChem BioAssay
GPT2 inh: blocks human glutamate pyruvate transaminase 2; Q8TD30; Recombinant GPT2, coupled pyruvate oxidase/HRP Amplex Red fluorescence; Potency, µM (highest dose often 57.7 µM), for inactives: top-dose activity change, negative = inhibition, hits mostly inhibitors; 0.25% of 100,000 active; further: nearly all actives have a fitted effect of over 60% in size
Target sequence (Q8TD30 whole entry, looked up): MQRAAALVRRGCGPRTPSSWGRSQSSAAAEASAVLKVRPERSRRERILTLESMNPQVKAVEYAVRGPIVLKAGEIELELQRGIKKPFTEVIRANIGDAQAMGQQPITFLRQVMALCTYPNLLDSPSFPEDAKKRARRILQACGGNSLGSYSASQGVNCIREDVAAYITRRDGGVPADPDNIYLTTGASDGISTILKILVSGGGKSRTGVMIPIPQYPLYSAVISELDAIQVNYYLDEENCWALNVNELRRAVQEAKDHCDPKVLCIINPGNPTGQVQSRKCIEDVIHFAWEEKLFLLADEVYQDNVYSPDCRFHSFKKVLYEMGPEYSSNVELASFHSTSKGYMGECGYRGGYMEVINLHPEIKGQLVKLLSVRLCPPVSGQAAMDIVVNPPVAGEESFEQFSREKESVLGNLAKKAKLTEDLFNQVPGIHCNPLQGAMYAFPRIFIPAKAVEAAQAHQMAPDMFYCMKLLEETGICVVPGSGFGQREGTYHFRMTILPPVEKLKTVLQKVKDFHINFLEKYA
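Fluorescence read-out: pyruvate from GPT2 turnover coupled to pyruvate oxidase, HRP and Amplex Red (0.2mM ThPP, 0.2U/mL PO and HRP, 50uM Amplex final). Substrates 250uM a-KG, 2mM L-alanine; enzyme 10ng/uL; 30 min RT.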
HEK293 tox: kills HEK 293 cells | HEK 293 viability, ATP luminescence (CellTiter-Glo), 48-72 h | Potency, µM (top dose mostly 115 µM), for inactives: at the highest dose activity change, negative = cytotoxicity, usual class: inhibitors | 6.6% of 94,000 active; further: nearly all actives have a fitted effect of over 60% in size
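Luminescence from cellular ATP, measured with CellTiter-Glo, indicates HEK 293 viability. Cells plated at 250 cells/well are treated with compound for 48 or 72 hr at 37 degree Celsius before reagent addition.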
3T3 cytotox: cytotoxic compounds in NIH 3T3 cells | NIH 3T3 viability, CellTiter-Glo ATP luminescence, 48-72 h | Potency, µM (series often up to 96.7 µM), inactives show top-dose activity change, negative = cytotoxicity, usual class: inhibitors | 4.3% of 94,000 active | AID 1345082; further: nearly all actives have a fitted effect of over 55% in size
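Viability of NIH 3T3 cells after 48 or 72 hr compound treatment at 37 °C was assessed by CellTiter-Glo, with luminescence imaged following a 10 min room-temperature step.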
NPR1 antag: human Npr1 receptor antagonism | HEK293 hNpr1 GloSensor cGMP, ANP-stimulated luminescence | Potency, µM (highest dose often 46.3 µM), inactives show top-dose activity change, negative = inhibition, hits mostly inhibitors | 1.6% of 76,000 active | AID 1347048 | P16066; calls by dose curve; further: nearly all actives have a fitted effect of over 60% in size
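Compound pre-incubated 30 min at room temperature on GloSensor-loaded HEK293 cells stably carrying hNpr1 and the pGS-40F cGMP biosensor. Stimulation uses hNppA at 0.1 nM final; luminescence is taken at baseline and 20 min post-agonist.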
FLuc inh: Photinus pyralis luciferase inhibition; AID 1347043; 2.5% of 76,000 active; Potency, µM (highest dose often 115 µM), most hits filed as inhibitors; P08659; purified P. pyralis luciferase, luminescence, biochemical; further: nearly all actives have a fitted effect of over 65% in size
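FLuc 10nM, D-luciferin 10uM, ATP 10uM, Mg acetate 10mM, Tris acetate pH 7.5, Tween/BSA; cpd qHTS; enzyme added last; CCD luminescence.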
Numbers without * were called inactive; i = inactive; ? = inconclusive; / = no result shown; [ ] = dose if it differs, or a comment. A selection: hits, their analogues and other compounds. The true share with any hit is near 10%. Unless noted, the call rests on the fitted dose curve; in most records, active means well fitted curve in the direction sought with a large enough effect; inconclusive means small, poorly fitted or top-dose-only effect, or another doubt; inactive means no such curve, though single readings can be large; an effect the other way counts as inactive or inconclusive. On the % scale 0 is the no-effect control and ±100 the full control effect; potency means the concentration at half of the fitted maximal effect.

SMILES	GPT2 inh	HEK293 tox	3T3 cytotox	NPR1 antag	FLuc inh
Cc1ccc(S(=O)(=O)N2CCC(OC3CCN(Cc4ccccc4)CC3)CC2)c(C)c1	i	?	31.6µM*	-15.9%	i
COCC(=O)N1CC(Oc2ccc(-c3noc(-c4ccncc4)n3)cc2)C1	4.5%	?	?	?	?
CCN(CC)Cc1cnc2c(C(=O)NC(C)c3ccccc3)cnn2c1 (configuration not stated)	2.6%	-9.5%	2.7%	-1.1%	i
O=C(Nc1ccc(Cl)cc1)N1CCCC(C(=O)N2CCC(c3nc4ncccc4[nH]3)C2)C1 (configuration not stated)	i	-27.4%	-19.8%	/	/
Cc1cccc(C)c1CN1CC2(COCC1=O)CN(c1ccc(C(F)(F)F)cn1)C2	-3.1%[88.5 µM]	?	89.1µM*	-16.9%[70.6 µM]	i
CN1C[C@@H](NC(=O)CC(C)(C)CC(=O)O)C[C@H]1c1nc(-c2ccccc2)no1	-13.7%[88.5 µM]	-4.7%[172 µM]	-12.5%[174 µM]	8.4%[70.6 µM]	?
CN(Cc1ccccc1)Cc1cc(C[C@H]2CNCC[C@H]2CC(=O)N2CCN(c3ccccn3)CC2)no1	-3.8%	-14.5%	0.8%	4.0%	i
CSCC(=O)N1CC[C@H](NC(=O)Nc2cccc(SC)c2)[C@H]1C(=O)N[C@@H](Cc1cccs1)C(N)=O	i	1.4%	-1.2%	0.0%	i
CC(C)S(=O)(=O)c1ncc(CN(C)Cc2cnn(C)c2)n1CCc1ccccc1	-2.2%	-6.1%	-19.3%	-6.9%	i
CC(C)NC(=O)c1cc(-c2ccc([S+](C)(=O)[O-])cc2)c2cccn2n1	4.7%	?	?	/	/
COCc1cc(NCc2cccnc2Oc2cccc(C(F)(F)F)c2)ncn1	4.1%	50.1µM*	-31.7%	-7.3%	i
Cn1ccc2c(C(=O)NCC3CCC(=O)N3)nc(-c3ccccc3C#N)cc21 (configuration not stated)	-5.1%[88.5 µM]	?	25.1µM*	-0.6%[70.6 µM]	i
O=C(c1ccccn1)N1CCC(N2CCOCC2=O)CC1	i	-11.0%	-2.8%	/	/
CSc1ccc(-c2cccc(CN3CCC(NC(=O)NC4CCCC4)CC3)c2)cc1	/	-9.2%	-17.0%	/	/
COc1cc(OC)cc(OCc2nc3c(n2Cc2ccccc2)C(=O)N(Cc2cccc(Cl)c2)CCN3)c1	i	39.8µM*	22.4µM*	-7.1%	i
Cc1cccc(CN(C)C2CCCc3ccccc32)c1 (configuration not stated)	-2.0%[88.5 µM]	i	-14.1%[138 µM]	26.8%[70.6 µM]	i
COc1cc(C)ccc1OCc1cc(C(=O)N(C)Cc2ncccc2C)no1	i	39.8µM*	35.5µM*	2.6%	i
O=C(CCc1ccccc1)N1CCN(c2cc(-c3cccs3)[nH]n2)CC1	i	?	?	-5.4%	i
CC(C)c1ccc(CC(=O)N2CCCc3ncc(C(=O)Nc4ccn(C)n4)cc32)cc1	-6.1%[88.5 µM]	89.1µM*	?	-1.8%[70.6 µM]	i
CC(C)(C)c1ccnc(N[C@H]2CO[C@H]3[C@@H]2OC[C@@H]3NC(=O)NCc2ccccc2)n1	?	89.1µM*	?	-23.1%[70.6 µM]	i
O=C(NC1CCN(c2ccnc3ccnn23)C1)c1cccc(Cl)c1 (configuration not stated)	-8.9%	-23.9%	?	/	/
Cc1ccc(-n2c(C3CCN(C(=O)Cc4ccccc4)CC3)n[nH]c2=O)cc1	i	4.3%	?	4.9%	i
COCCNC(=O)[C@@H](C)C1CC[C@@]2(C)Cc3sc(NC(=O)CN(C)C)nc3[C@@H](C)[C@@H]2[C@H]1O (some centres not stated)	4.7%	-18.0%	1.2%	-9.3%	20µM*
